Hit rate of the full screen: of about 5,500 compounds, about 2,000 (36%) were called active. Inconclusive results (about 18%) are left out. Rule as the data show it: active = normalized growth mostly below about 0.91 (no sharp cut-off); inconclusive = no clear call, values can overlap the other calls; inactive = mostly above about 0.92. The list shows a part of the results.
Assay: chemical genetic growth profiling, strain panel (AID 1159580);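 also: tested at 20 µM; growth read once vehicle control cultures reached saturation at 30 °C; 1 = growth at the plate median or of vehicle wells; lower values mean less growth of the strain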
Details: growth OD

Measured: normalized growth

CC(=O)[C@@]1(O)CCC2C3C[C@H](C)C4=CC(=O)C=CC4(C)[C@@]3(F)[C@@H](O)C[C@@]21C (stereo partly drawn)
inactive: S. cerevisiae deletion strains, locus YJR066W, strain TOR1, active compounds read low 0.936 | S. cerevisiae deletion strains, locus YKL009W, strain mrt4, active compounds read low 1.01 | S. cerevisiae deletion strains, locus YKL068W, active compounds read low 1.01 | S. cerevisiae deletion strains, locus YKL085W, strain MDH1 (second series), active compounds read low 1.01 | S. cerevisiae deletion strains, locus YKL085W, strain MDH1, active compounds read low 1.01 | S. cerevisiae deletion strains, locus YKL160W, strain elf1, active compounds read low 0.976 | S. cerevisiae deletion strains, locus YKL190W, strain CNB1, active compounds read low 0.988 | S. cerevisiae deletion strains, locus YKR001C, strain vps1, active compounds read low 0.987 | S. cerevisiae deletion strains, locus YKR026C, strain gcn3, active compounds read low 0.982 | S. cerevisiae deletion strains, locus YKR091W, strain srl3, active compounds read low 0.956 | S. cerevisiae deletion strains, locus YLL001W, strain dnm1, active compounds read low 1.01 | S. cerevisiae deletion strains, locus YLL026W, active compounds read low 0.979 | S. cerevisiae deletion strains, locus YLL041C, strain sdh2, active compounds read low 0.988 | S. cerevisiae deletion strains, locus YLR027C, strain aat2, active compounds read low 0.978 | S. cerevisiae deletion strains, locus YLR039C, strain RIC1, active compounds read low 1.03 | S. cerevisiae deletion strains, locus YLR058C, strain SHM2, active compounds read low 1.01 | S. cerevisiae deletion strains, locus YLR102C, strain apc9, active compounds read low 1 | S. cerevisiae deletion strains, locus YLR113W, strain HOG1, active compounds read low 0.988 | S. cerevisiae deletion strains, locus YLR221C, strain rsa3, active compounds read low 0.968 | S. cerevisiae deletion strains, locus YLR258W, strain gsy2, active compounds read low 0.971 | S. cerevisiae deletion strains, locus YLR262C, strain YPT6 (second series), active compounds read low 0.981 | S. cerevisiae deletion strains, locus YLR262C, strain YPT6, active compounds read low 0.98 | S. cerevisiae deletion strains, locus YLR268W, strain sec22, active compounds read low 0.991 | S. cerevisiae deletion strains, locus YLR320W, strain mms22, active compounds read low 0.962 | S. cerevisiae deletion strains, locus YLR330W, strain CHS5, active compounds read low 1 | S. cerevisiae deletion strains, locus YLR342W, strain FKS1 (second series), active compounds read low 0.992 | S. cerevisiae deletion strains, locus YLR342W, strain FKS1, active compounds read low 0.979 | S. cerevisiae deletion strains, locus YLR357W, strain rsc2, active compounds read low 0.951 | S. cerevisiae deletion strains, locus YLR370C, strain arc18, active compounds read low 0.982 | S. cerevisiae deletion strains, locus YLR371W, strain rom2, active compounds read low 1 | S. cerevisiae deletion strains, locus YLR384C, strain iki3, active compounds read low 0.981 | S. cerevisiae deletion strains, locus YLR418C, strain cdc73, active compounds read low 1.02 | S. cerevisiae deletion strains, locus YML016C, strain PPZ1, active compounds read low 1 | S. cerevisiae deletion strains, locus YML032C, strain rad52, active compounds read low 0.996 | S. cerevisiae deletion strains, locus YML120C, strain ndi1, active compounds read low 0.954 | S. cerevisiae deletion strains, locus YML124C, strain tub3, active compounds read low 1.01 | S. cerevisiae deletion strains, locus YMR058W, strain fet3, active compounds read low 0.983 | S. cerevisiae deletion strains, locus YMR078C, strain ctf18, active compounds read low 1 | S. cerevisiae deletion strains, locus YMR125W, strain sto1, active compounds read low 0.965 | S. cerevisiae deletion strains, locus YMR129W, active compounds read low 0.964 | S. cerevisiae deletion strains, locus YMR205C, strain PFK2, active compounds read low 0.975 | S. cerevisiae deletion strains, locus YMR223W, strain ubp8, active compounds read low 1.04 | S. cerevisiae deletion strains, locus YMR231W, strain pep5, active compounds read low 0.973 | S. cerevisiae deletion strains, locus YMR307W, strain GAS1, active compounds read low 0.976 | S. cerevisiae deletion strains, locus YNL067W, strain RPL9B, active compounds read low 0.993 | S. cerevisiae deletion strains, locus YNL071W, strain lat1, active compounds read low 0.972 | S. cerevisiae deletion strains, locus YNL128W, strain TEP1, active compounds read low 1.01 | S. cerevisiae deletion strains, locus YNL153C, strain GIM3, active compounds read low 0.992 | S. cerevisiae deletion strains, locus YNL183C, strain NPR1, active compounds read low 0.942 | S. cerevisiae deletion strains, locus YNL209W, strain ssb2, active compounds read low 0.98 | S. cerevisiae deletion strains, locus YNL233W, strain BNI4, active compounds read low 1 | S. cerevisiae deletion strains, locus YNL248C, strain rpa49, active compounds read low 0.914 | S. cerevisiae deletion strains, locus YNL250W, strain rad50, active compounds read low 1.03 | S. cerevisiae deletion strains, locus YNL271C, strain bni1, active compounds read low 1.02 | S. cerevisiae deletion strains, locus YNL298W, strain CLA4, active compounds read low 0.999 | S. cerevisiae deletion strains, locus YNL307C, strain MCK1, active compounds read low 1.02 | S. cerevisiae deletion strains, locus YNL322C, strain KRE1 (second series), active compounds read low 0.955 | S. cerevisiae deletion strains, locus YNR049C, strain mso1, active compounds read low 0.951 | S. cerevisiae deletion strains, locus YNR052C, strain pop2, active compounds read low 1.01 | S. cerevisiae deletion strains, locus YOL012C, strain htz1 0.807 | S. cerevisiae deletion strains, locus YOL147C, strain pex11, active compounds read low 1.01 | S. cerevisiae deletion strains, locus YOR001W, strain rrp6, active compounds read low 0.971 | S. cerevisiae deletion strains, locus YOR061W, strain CKA2, active compounds read low 1.01 | S. cerevisiae deletion strains, locus YOR069W, strain VPS5, active compounds read low 1 | S. cerevisiae deletion strains, locus YOR070C, strain gyp1, active compounds read low 0.986 | S. cerevisiae deletion strains, locus YOR080W, strain dia2, active compounds read low 0.975 | S. cerevisiae deletion strains, locus YOR083W, strain WHI5, active compounds read low 0.974 | S. cerevisiae deletion strains, locus YOR106W, strain vam3, active compounds read low 0.977 | S. cerevisiae deletion strains, locus YOR136W, strain idh2, active compounds read low 1 | S. cerevisiae deletion strains, locus YOR144C, strain elg1, active compounds read low 1 | S. cerevisiae deletion strains, locus YOR184W, strain ser1, active compounds read low 1.01 | S. cerevisiae deletion strains, locus YOR231W, strain MKK1, active compounds read low 1 | S. cerevisiae deletion strains, locus YOR265W, strain rbl2, active compounds read low 0.974 | S. cerevisiae deletion strains, locus YOR270C, strain vph1, active compounds read low 0.926 | S. cerevisiae deletion strains, locus YOR290C, strain snf2, active compounds read low 0.944 | S. cerevisiae deletion strains, locus YOR316C, strain cot1, active compounds read low 1.01 | S. cerevisiae deletion strains, locus YPL051W, strain arl3, active compounds read low 0.985 | S. cerevisiae deletion strains, locus YPL055C, strain LGE1, active compounds read low 0.993 | S. cerevisiae deletion strains, locus YPL078C, strain atp4, active compounds read low 0.992 | S. cerevisiae deletion strains, locus YPL106C, strain sse1, active compounds read low 0.922 | S. cerevisiae deletion strains, locus YPL240C, strain hsp82, active compounds read low 0.975 | S. cerevisiae deletion strains, locus YPL256C, strain CLN2, active compounds read low 0.981 | S. cerevisiae deletion strains, locus YPR119W, strain clb2, active compounds read low 1.01 | S. cerevisiae deletion strains, locus YPR141C, strain kar3, active compounds read low 1.01 | S. cerevisiae deletion strains, locus YPR163C, strain tif3, active compounds read low 1.01 | S. cerevisiae deletion strains, locus YPR167C, strain met16, active compounds read low 1.02 | S. cerevisiae deletion strains, strain wtn01, active compounds read low 1.01 | S. cerevisiae strains, strain wild type, active compounds read low 0.987
